PI5P4K alpha inh: PI5P4K alpha (human) kinase inhibition; P48426; PI5P4Kalpha enzyme, ADP-Glo luminescence, 60 min; stronger effect = lower value; max response, %; 1.2% of 330,000 active; AID 652105; active = max response of -50% or lower; inconclusive = between -30% and -50%; inactive = -30% or higher; note: value at the top dose of about 77 µM; % is set by controls: 0 for no effect and ±100 for the full control effect
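Luminescence from ADP-Glo served as readout of PI5P4Kalpha activity in a qHTS format. Reaction: enzyme, substrate, compound, ATP at 5 microM final, 60 min at RT.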
KAT2A inh: GCN5L2 (KAT2A) acetyltransferase inhibition | GCN5L2 HAT assay, ThioGlo1 CoA-SH fluorescence | Potency, µM (titrated, usually from 58.9 µM), for inactives: at the top dose activity change, negative = inhibition, most hits filed as inhibitors | 0.21% of 390,000 active | Q92830 | AID 504327; note: potency is the fitted concentration of half-maximal effect; % is set by controls: 0 for no effect and ±100 for the full control effect
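qHTS, 1536-well. 20nM enzyme, pH 7.5 HEPES/EDTA/Tween-20 buffer; 15 min compound preinc., RT. Start: 75uM H3(1-25), 70uM AcCoA, 50uM ThioGlo1. Read Ex340/Em540 at t=0 (autofluorescence flag) and t=20 min.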
PLK1 PBD block: inhibitors of human PLK1 polo-box domain binding. Plk1 PBD binding of FITC phosphopeptide, fluorescence polarization. Potency, µM, for the others: max response, negative = inhibition, most hits filed as inhibitors. 2.8% of 360,000 active. AID 720504; note: potency is the fitted concentration of half-maximal effect; series mostly up to about 57 µM; % is set by controls: 0 for no effect and ±100 for the full control effect; nearly all actives have a fitted effect of over 65% in size
HP1b binding inh: blocks HP1-beta chromodomain binding to methylated histone tails; 0.56% of 390,000 active; AlphaScreen HP1-beta / biotin-H3K9me3 peptide binding; AID 540317; Potency, µM (top dose mostly 114 µM), for inactives: at the highest dose activity change, negative = inhibition, actives largely listed as inhibitors; P83916; note: potency is the fitted concentration of half-maximal effect; nearly all actives have a fitted effect of over 70% in size
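AlphaScreen: HP1-beta (50 nM) preformed 30 min with biotin-H3(1-18)K9me3 peptide (50 nM) in PBS pH 7.4, 0.01% Tween-20. Compound added for 30 min at RT, then streptavidin donor/nickel chelate acceptor beads (10 ug/mL) for 30 min.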
BAZ2B block: BAZ2B (human) inhibition; AlphaScreen BAZ2B-H3K14Ac peptide displacement; Potency, µM (highest dose often 114 µM), for inactives: at the top dose activity change, negative = inhibition, actives largely listed as inhibitors; 4.4% of 360,000 active; AID 504333; note: potency is the fitted concentration of half-maximal effect; % is set by controls: 0 for no effect and ±100 for the full control effect; nearly all actives have a fitted effect of over 60% in size
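Complex of BAZ2B and biotin-H3K14Ac (50 nM apiece) forms over 30 min at RT, then faces library compounds up to 110 uM for another 30 min; AlphaScreen beads added, 20 min dark incubation, luminescence read.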
JMJD2A Tudor: inhibitors of human JMJD2A Tudor domain. 4.4% of 390,000 active. AID 504339. O75164. AlphaScreen JMJD2A-Tudor / H3K4me3 peptide binding. Potency, µM (series often up to 114 µM), for the others: top-dose activity change, negative = inhibition, usual class: inhibitors; note: potency is the fitted concentration of half-maximal effect; % is set by controls: 0 for no effect and ±100 for the full control effect; nearly all actives have a fitted effect of over 50% in size
* hit, by the source's call; ? = inconclusive; . = no result shown; [ ] = dose if it differs, or a comment. An excerpt weighted towards active compounds, which were near 7% of everything screened. Unless noted, calls come from the whole dose curve; as a rule, active = well fitted curve in the direction sought with a large enough effect; inconclusive = small, poorly fitted or top-dose-only effect, or another doubt; inactive = no such curve, though single readings can be large; an effect the other way counts as inactive or inconclusive.

SMILES	PI5P4K alpha inh	KAT2A inh	PLK1 PBD block	HP1b binding inh	BAZ2B block	JMJD2A Tudor
O=S(=O)(c1cccc(F)c1)N1CCC(Oc2ccc(-n3cnnn3)cc2)CC1	.	-2%	.	49%	-3%	-2%
CCN1CCCC1Cn1cnc2c([nH]c3ccc(OC)cc32)c1=O (configuration not stated)	1	2%	-3%	37%	-5%	1%
COc1ccccc1C(=O)NC(=O)COC(=O)c1ccc(Br)o1	-1	-12%	-1%	33%	4%	3%
Cc1cc(NC(=O)c2cccs2)ncc1NC(=O)C(C)C	-14	-4%	-17%	58%	-2%	-2%
Cc1cccc(Nc2ncnc3c2cnn3Cc2ccccc2)c1	-11	0%	24µM*	23%	?	?
CCOCCCn1c(=S)[nH]c2cc(C(=O)NCCCN(CC)CC)ccc2c1=O	2	0%	-6%	27%	-14%	-18%
O=C(Oc1cc(=O)oc2c1c(=O)n1c3c(cccc23)CC1)c1ccccc1	0	-16%	?	-3%	50µM*	?
CS(=O)(=O)N1CCCC(C(=O)N2CCN(c3cccc(Cl)c3)CC2)C1 (configuration not stated)	0	-10%	-16%	3%	-10%	-15%
CSCC[C@H](NC(=O)COc1cc2c(c3oc(=O)c(C)c(C)c13)CCC(C)(C)O2)C(=O)O	-9	-25%	30µM*	3%	0%	?
O=S(=O)(Nc1nc2n(n1)C(c1ccccc1)C=C(c1ccc(Cl)cc1)N2)c1ccccc1 (configuration not stated)	.	-23%	.	55%	79µM*	-5%
CCCn1c(SCC(=O)Nc2ccccc2Cl)n[nH]c1=O	11	-14%	1%	22%	-1%	-6%
Cc1c(C)n(Cc2ccccc2)c2ccc(C(=O)N3CCN(c4ccccc4)CC3)cc12	.	-9%	.	?	?	14µM*
CC(=O)OCCOc1nc(NC(C)C)nc(NC(C)C)n1	4	2%	30µM*	10%	-2%	79µM*
CCOCCc1nnc(NC(=O)c2cccc(F)c2)s1	2	-1%	27µM*	6%	-4%	-28%[11.4 µM]
CCOC(=O)c1c(-c2ccc(Cl)cc2)csc1NC(=O)CNCc1ccco1	13	-3%	2%	?	40µM*	45µM*
Nc1cc(C(=O)O)ccc1Sc1ccccc1C(=O)O	?	-26%	11µM*	-8%	-33%	-32%
COc1ccc(NC(=O)C(=O)NCCCn2ccnc2)cc1	4	19%	-8%	-9%	-5%	-20%
O=C(NCc1ccccn1)C1CCC(=O)N1C1CCCC1 (configuration not stated)	-1	.	-6%	20%	.	79µM*
CC1(C(=O)CSc2ncn[nH]2)CCC(=O)O1 (configuration not stated)	.	?	.	.	89µM*	.
COCCNC(=S)NCc1ccc2[nH]c3c(c2c1)CCCC3	0	-10%	-12%	-18%	.	56µM*
O=C(Nc1nnc2n1CCS2)c1ccc(F)cc1F	.	-6%	.	13%[57 µM]	50µM*	50µM*
Cc1cc2nc(-c3ccc[nH]c3=O)n(Cc3ccc(F)cc3)c2cc1C	1	-17%	-1%	23%	-13%	-4%
c1ccc(-c2csc(NNC3=NCCCCC3)n2)cc1	5	-5%[0.501 µM]	24µM*	?	?	-2%[11.4 µM]
O=[N+]([O-])c1cc(Br)ccc1C[n+]1ccccc1	9	.	7%	15%	.	-21%
CN(Cc1nccs1)c1ncnc2ccc(-c3ccc4c(c3)OCO4)cc12	.	.	.	.	.	79µM*
SMILES	PI5P4K alpha inh	KAT2A inh	PLK1 PBD block	HP1b binding inh	BAZ2B block	JMJD2A Tudor
CSc1ccc(CN2CCN(S(=O)(=O)Cc3ccccc3)CC2)cc1	-10	-28%	2%	?	-13%	5µM*
Cc1ccc(S(=O)(=O)c2nc(S(=O)(=O)c3ccc(C)cc3)c(NCCCOC(C)C)s2)cc1	.	-1%	.	29%	-11%	-14%
CCOc1ccccc1NC(=O)CSC1=Nc2ccccc2C2=NC(CC(=O)NCc3ccc4c(c3)OCO4)C(=O)N12 (configuration not stated)	.	-15%	.	48%	-4%	-24%
COc1ccc(C(C)NC(=O)CN(c2cc(OC)ccc2OC)S(=O)(=O)c2ccccc2)cc1 (configuration not stated)	.	-12%	.	0%	-19%	-20%
CCc1ccc(N=Nc2ccc(O)c3[nH]cnc23)cc1	-9	2%	0%	-22%	?	?
Fc1ccc(Nc2nc(-c3cccnc3)cs2)cc1	6	8%	-24%	-11%	-23%	-10%[11.4 µM]
c1ccc(OCc2nn3c(Cn4cnc5ccccc54)nnc3s2)cc1	.	-1%	24µM*	?	1%	-35%
CC/C(C)=N\Nc1nc(-c2cc3cc(OC)ccc3oc2=O)cs1	-21	-6%	-23%	78%	-6%	-1%

Screening results from PubChem.
